High-throughput results from PubChem BioAssay.
In the library only some 4.7% were active in any assay of this set; here they are far more common.
SKKanGAS inh – inhibitors of SKKanGAS S. pyogenes growth in kanamycin (SK-promoter or general growth effect). BacTiter-Glo, 6 h. 1.3% of 300,000 active. AID 1662. inhibition, % at 7.5 µM;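 active = mean replicate score, as percent of positive control median, at least 50; inconclusive = mean below 50 but one replicate at or above 50; inactive = mean and every replicate below 50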;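 note: strain carries kanamycin resistance gene driven by streptokinase promoter and grows in 40 µg/ml kanamycin; loss of luminescence reflects streptokinase promoter inhibition or plain growth inhibition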
tim23-1 inh – growth inhibitors of tim23-1 mutant yeast | AID 463212 | inhibition, % at 20 µM | S. cerevisiae tim23-1 growth, BacTiter-Glo luminescence, 24 h | 1.3% of 330,000 active;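 active = growth inhibition of the mutant yeast at or above 50%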;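 note: temperature-sensitive mutant grown at 25 °C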
Calb FLC – affects C. albicans growth with fluconazole | growth inhibition, % (test concentration not listed) | 0.57% of 300,000 active | AID 1979 | C. albicans CaCi-2 (fluconazole-resistant clinical isolate) + fluconazole, Alamar Blue growth, 48 h;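 active = growth inhibition above about 58% in most replicates, limit read from the data, passing the limit was not always enough; inconclusive = exactly half the replicates above a set limit; inactive = most replicates below a set limit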;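 note: all wells also contain fluconazole at 8 µg/ml as a sub-toxic cotreatment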
TIM10 inh – inhibits growth of TIM10 yeast strain; S. cerevisiae TIM10 strain growth, BacTiter-Glo luminescence, 24 h; inhibition, % at 10 µM; 1.4% of 330,000 active;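 active = inhibition of 40% or more at the single tested concentration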;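 note: wild-type TIM10 isogenic control strain grown at permissive 25 °C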
PfHsp90 set2 – reduces growth (ATP signal) of yeast expressing P. falciparum Hsp90; inhibition, % at 9.4 µM; 0.32% of 310,000 active; S. cerevisiae expressing PfHsp90, BacTiter-Glo ATP, 48 h; yeast lacking PDR1 and PDR3 efflux regulators;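 active = every replicate shows inhibition above about 80%, whatever the replicate mean, limit read from the data; inconclusive = mean inhibition reaches the set limit but some replicate falls short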
tim10-1 inh – growth inhibitors of tim10-1 mutant yeast; 2.2% of 330,000 active; inhibition, % at 20 µM; S. cerevisiae tim10-1 ts strain growth, BacTiter-Glo, 24 h; AID 463190;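 active = inhibition of at least 40%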;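 note: mutant grown at 25 °C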
Hits are given with their value; n = inactive; u = inconclusive; x = no result shown; + = active, no number.

SMILES	SKKanGAS inh	tim23-1 inh	Calb FLC	TIM10 inh	PfHsp90 set2	tim10-1 inh
C[C@]12c3[nH]c4cc(-c5ccco5)ccc4c3CCN1C(=O)[C@@H](CC(=O)NCc1ccco1)C[C@@H]2C(=O)N1CCOCC1	x	n	x	n	n	n
CCS(=O)(=O)N1CCC(C(=O)Oc2ccc(Cl)cc2)CC1	n	n	n	n	n	n
COc1ccc(NC2c3ncccc3C(=O)N2Cc2cccs2)cc1 (stereo unspecified)	n	n	n	n	n	n
CC(C)N1CCc2c(sc(NC(=O)c3ccc4ccccc4c3)c2C(N)=O)C1	n	n	n	n	n	n
Cc1[nH]nc(-c2ccc(O)c(C)c2O)c1-c1cnn(-c2ccccc2)c1	n	n	106	n	n	n
O=C(NC(=S)Nc1ccc(Cl)c(C(=O)O)c1)c1cccc(COc2ccccc2)c1	56.0	n	n	n	n	n
Cc1ccc(-n2nnnc2-c2cccs2)cc1[N+](=O)[O-]	n	n	n	n	n	n
CC(C)(C)[C@@H]1CCC(=O)N(CC[C@H](Sc2ccccc2)c2ccccc2)CC1	79	n	n	n	n	n
CCC1CCCCN1S(=O)(=O)c1ccc(NC(=O)c2snnc2C)cc1 (stereo unspecified)	n	n	n	n	n	n
CCN(C(=O)Cc1c(C(=O)O)n(CC)c2ccccc12)c1cccc(C(F)(F)F)c1	n	n	n	n	n	n
CC(C)Cn1c(O)c(N=NC(=O)c2cccc(S(=O)(=O)N3CCCCC3)c2)c2ccccc21	53	n	n	n	n	n
COc1ccc(NC(=O)c2cccs2)cc1	n	n	n	n	n	n
CCOC(=O)c1cnc(-n2cc(C)cn2)nc1Nc1ccccc1OCC	90	n	99	n	n	n
COc1cc(C(=O)NC(=S)NC(C)C)cc(OC)c1OC	n	n	n	n	n	n
Cc1ccc(OCC(=O)NNC(=O)c2ccc(NC(=O)C3CC3)cc2)c(C)c1	n	n	n	n	n	n
CC1CN(S(=O)(=O)c2ccc(C(=O)Nc3nnc(-c4ccc5c(c4)CCCC5)o3)cc2)CC(C)O1 (stereo unspecified)	93	n	n	n	n	n
COc1cc(CN2CCC(Oc3cc(C(=O)NC4CC4)ccc3OC)CC2)cc(OC)c1	n	n	n	n	n	n
COc1cccc(NC=C2C(=O)OC(C)(C)OC2=O)c1	n	n	n	n	n	n
CC12CCC(C(=O)NC3CCCC3)(CC1=O)C2(C)C (stereo unspecified)	n	n	n	n	n	n
CC(C)CN1C(=S)SC(C)(C)C1n1oc(=O)n(-c2ccccc2)c1=O (stereo unspecified)	n	n	n	n	n	n
COc1ccc(N2CCN(S(=O)(=O)CCNC(=O)/C=C/c3ccccc3)CC2)cc1	n	n	n	n	n	n
Cc1ccc(-c2c(C#N)c(N)nc3c2CCCC3)o1	n	n	n	n	n	n
COc1ccc(-c2nc(CN3CCN(c4cc(C)nc(C)c4)CC3)c(C)o2)c2ccccc12	n	n	84	n	n	n
CCNC(=O)c1c(NC(=O)c2cc(-c3cc(C)ccc3O)n[nH]2)sc2c1CCCC2	82	n	n	n	n	n
CCN1CCN(S(=O)(=O)c2c(C)[nH]c(C)c2C(=O)N2CCCCC2)CC1	n	n	n	n	n	n
SMILES	SKKanGAS inh	tim23-1 inh	Calb FLC	TIM10 inh	PfHsp90 set2	tim10-1 inh
CCCCOc1ccc(C)cc1CN(CCO)CCO	n	n	n	n	n	n
CCn1c(C)nc2cc(C(=O)NNC(=S)NC(=O)c3ccc(OC)cc3)ccc21	59.2	n	n	n	n	n
O=[N+]([O-])c1ccc(N2CCN(Cc3ccc([N+](=O)[O-])o3)CC2)cc1	n	n	133.0	n	n	n
C=CCN(C(=O)c1csnn1)C(C(=O)NC1CCCC1)c1ccccc1F (stereo unspecified)	n	n	n	n	n	n
O=C(Nc1ccn(CCCNCCCN2CCCC2=O)c(=O)n1)OCc1ccccc1	x	x	x	x	n	x
Cc1cc(N/N=C/c2c(O)ccc3ccccc23)nc(-c2ccccc2O)n1	85	n	82	n	n	n
COc1ccc(NC(=O)CSc2nc(C)cc(C)n2)cc1	n	n	n	n	n	n
COCCn1c(N)c(C(=O)Nc2sc3c(c2C(=O)OC)CCCC3)c2nc3ccccc3nc21	58	n	n	n	n	n
O=C(Cc1cccc2ccccc12)N/N=C/c1ccc2cccc(O)c2n1	71	n	n	n	n	n
CCN(CC)S(=O)(=O)c1ccc(N2CCN(C)CC2)c(NC(=O)COc2ccc(F)cc2Cl)c1	n	n	n	n	x	n
COc1ccc(C(=O)NC(=S)NNC(=O)c2ccccc2C)cc1	101.2	n	100.8	n	n	n
Cc1ccc(Cl)cc1N1CCN(Cc2nc3c(c(=O)[nH]c(=O)n3C)n2Cc2ccccc2F)CC1	79	n	n	n	n	n
CC(=O)Nc1ccc(S[C@@H](CCN2CC[C@H](C(C)(C)C)CCC2=O)c2ccccc2)cc1	x	n	x	n	n	n
CC1CCN(c2nc(N3CCCCC3)nc(N3CCCCC3)n2)CC1	56.1	n	u	n	n	n
F[B-](F)(F)c1cc2cc(Br)ccc2s1	x	x	x	x	116.9	x
COc1ccc(-c2cc(C(=O)Nc3cccnc3)no2)cc1OC	n	n	n	n	n	n
C[C@H](NC(=O)c1nc[nH]c1C(=O)N[C@@H](Cc1ccccc1)C(=O)OC(C)(C)C)C(=O)OC(C)(C)C	n	n	n	n	n	n
CSc1cccc(NC(=O)c2ccc(CN3CCc4ccccc4C3)cc2)c1	n	n	n	n	n	n
Cc1cccc(NC(=O)c2nc[nH]c2C(=O)N[C@@H](CC(C)C)C(=O)OC(C)(C)C)c1	100	n	n	n	n	n
CCN(CC)c1ccc(/C=N/NC(=O)CCC(=O)NCc2ccccc2)c(O)c1	56	n	n	n	n	n
Cc1ccccc1C(=O)Oc1cccc(Nc2ncnc3ccccc23)c1	75	n	n	n	n	n
Cc1ccc(C(=O)NC(Cc2cccc(C(F)(F)F)c2)C(=O)O)cc1 (stereo unspecified)	x	n	x	n	n	n
O=C(CNC(=O)C1CCCCC1)NCc1ccco1	n	n	n	n	n	n
Cc1nc(-c2ccccn2)nc(N(C)c2ccccc2)c1Cl	93	n	n	n	n	n
CC(=O)N1c2ccc(S(=O)(=O)NCC3CCC(C(=O)Nc4cc(C)ccn4)CC3)cc2CC1C (stereo unspecified)	n	n	n	n	n	n
SMILES	SKKanGAS inh	tim23-1 inh	Calb FLC	TIM10 inh	PfHsp90 set2	tim10-1 inh
COc1ccc(Cl)cc1C(=O)O/N=C(\N)c1ccccn1	n	n	n	n	n	n
O=[N+]([O-])c1ccc(C(=Nc2cccc3ccccc23)N2CCOCC2)cc1	n	n	100	n	n	n
CN(C)C(CNC(=O)C1CCN(S(=O)(=O)c2ccccc2C(F)(F)F)CC1)Cc1ccccc1 (stereo unspecified)	x	n	x	n	n	n
Cc1ccc(S(=O)(=O)Nc2ccc3cc([N+](=O)[O-])ccc3c2[N+](=O)[O-])cc1	x	x	x	x	110.8	x
COc1ccc(C(=O)NNC(=S)NC(=O)c2cccc([N+](=O)[O-])c2)cc1	n	n	81.3	n	n	n
COc1cc(/C=C2\SC(=Nc3cccnc3)NC2=O)cc(OC)c1OC	49.7	n	n	n	x	n
